Sm TGR block = qHTS Assay for the Inhibitors of Schistosoma Mansoni Peroxiredoxins; Schistosoma mansoni thioredoxin glutathione reductase (TGR), Q962Y6; purified TGR, DTNB reduction, TNB absorbance 405 nm; Potency, µM (titrated, usually from 114 µM), for the others: at the highest dose activity change, negative = inhibition, actives largely listed as inhibitors; actives 3% (n = 360,000); note: % is set by controls: 0 for no effect and ±100 for the full control effect; nearly all actives have a fitted effect of over 60% in size
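First, TGR (20 nM dispensed) and NADPH were mixed with compound. Second, a 15 min room-temperature incubation followed. Third, further NADPH and then DTNB were added to start the reaction. Finally, TNB absorbance was monitored kinetically.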
AmpC inh no detg = qHTS Inhibitors of AmpC Beta-Lactamase (assay without detergent); P00811; Potency, µM (series often up to 57.1 µM), without a hit: top-dose activity change, negative = inhibition, hits mostly inhibitors; AmpC nitrocefin hydrolysis, absorbance 480 nm, 0.0001% Triton; actives 0.52% (n = 330,000); AID 485341, 2010;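 note: plate controls were no compound for no effect and no enzyme for full effect; nearly all actives have a fitted effect of over 20% in size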
Target sequence (P00811 whole entry, looked up): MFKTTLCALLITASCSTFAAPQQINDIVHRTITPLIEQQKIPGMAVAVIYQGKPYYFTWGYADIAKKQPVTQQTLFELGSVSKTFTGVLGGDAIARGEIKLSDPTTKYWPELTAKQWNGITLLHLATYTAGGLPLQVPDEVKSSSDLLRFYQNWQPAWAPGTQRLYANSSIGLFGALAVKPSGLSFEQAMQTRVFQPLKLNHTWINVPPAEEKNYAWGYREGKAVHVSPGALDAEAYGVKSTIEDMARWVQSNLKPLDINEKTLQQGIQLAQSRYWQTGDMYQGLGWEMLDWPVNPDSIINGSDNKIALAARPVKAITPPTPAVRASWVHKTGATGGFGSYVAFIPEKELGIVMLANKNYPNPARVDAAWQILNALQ
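AmpC (5.3 nM in the dispensed reagent) in 20 mM phosphate pH 7.0 with 0.01% (detergent screen) or 0.0001% Triton X-100 was preincubated with compounds for 15 min at room temperature. Nitrocefin was then added from an 800 uM solution, and hydrolysis was followed at 480 nm.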
AmpC detergent = qHTS Inhibitors of AmpC Beta-Lactamase (assay with detergent); actives 0.041% (n = 370,000); Potency, µM (highest dose often 114 µM), without a hit: top-dose activity change, negative = inhibition, usual class: inhibitors; AmpC hydrolysis of nitrocefin, absorbance 480 nm, 0.01% Triton;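 note: 0% = no-compound wells and -100% = no-enzyme wells; nearly all actives have a fitted effect of over 25% in size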
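20 mM phosphate pH 7.0 + 0.01% (detergent screen) or 0.0001% Triton X-100; 5.3 nM AmpC reagent; cpd preinc 15 min RT; nitrocefin (800 uM stock) to start; A480 q20 s × 4 min; Activity was normalised to no-enzyme and no-compound control wells.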
Pf growth 96h = Primary qHTS for delayed death inhibitors of the malarial parasite plastid, 96 hour incubation; P. falciparum luciferase reporter growth, 96 h; Potency, µM (top dose mostly 28.7 µM), inactives show at the top dose activity change, negative = inhibition, most hits filed as inhibitors; actives 6.9% (n = 320,000); AID 504834, 2011; note: % is set by controls: 0 for no effect and ±100 for the full control effect
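Cell-based qHTS: luciferase-tagged P. falciparum in erythrocytes (2% hematocrit, 0.05% parasitemia final) incubated with compounds for 96 hours, 37 C, 5% CO2; luciferase detection reagent then added and luminescence measured.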
Pf growth 48h = Primary qHTS for delayed death inhibitors of the malarial parasite plastid, 48 hour incubation; actives 5.9% (n = 310,000); P. falciparum luciferase growth in erythrocytes, 48 h; Potency, µM (highest dose often 28.7 µM), for inactives: top-dose activity change, negative = inhibition, usual class: inhibitors; note: % is set by controls: 0 for no effect and ±100 for the full control effect
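Growth was read as firefly luciferase luminescence after a 48 h, 37 C, 5% CO2 exposure of compounds to reporter-bearing P. falciparum cultures (0.1% parasitemia, 2% hematocrit final) in Albumax-supplemented RPMI 1640.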
SARS PLP yeast = qHTS of Yeast-based Assay for SARS-CoV PLP. S. cerevisiae expressing SARS-CoV PLpro, growth rescue. Potency, µM (doses to about 32.9 µM), without a hit: at the top dose activity, positive = growth rescue, usual class: activators. actives 0.19% (n = 330,000). AID 485353, 2010; calls by dose curve; note: 0% is about no effect; nearly all actives have a fitted effect of over 55% in size
Active calls of the source: *; ? = inconclusive; . = not tested or not shown; [ ] = dose if it differs, or a comment. Most compounds without a hit are left out; they make up all but 12% or so of the library. Unless noted, calls come from the whole dose curve; as a rule, active = well fitted curve in the direction sought with a large enough effect; inconclusive = small, poorly fitted or top-dose-only effect, or another doubt; inactive = no such curve, though single readings can be large; an effect the other way counts as inactive or inconclusive. Potency is the fitted concentration of half-maximal effect.

SMILES	Sm TGR block	AmpC inh no detg	AmpC detergent	Pf growth 96h	Pf growth 48h	SARS PLP yeast
COc1nnc(-c2ccc(N3CCCCC3)c(NC(=O)c3ccccc3Cl)c2)c2ccccc12	1%	.	24%	.	.	.
O=[N+]([O-])c1cccc(N/N=C/c2cccc(O)c2O)c1	-30%	16µM*	-11%	1%[5.75 µM]	?	-6%
Cc1cccc(OCCOCCn2c(-c3ccc(Cl)cc3)nc3ccccc3c2=O)c1C	2%	.	16%	.	.	.
COc1ccc(-c2c[n+]3c(n2-c2c(C)n(C)n(-c4ccccc4)c2=O)CCCCC3)cc1	?	-28%	2%	14%	?	-2%
N#Cc1ccc(C23CC4CC(CC(C4)C2)C3)[nH]c1=O	-24%	-8%	?	3.7µM*	?	0%
CCC(C(=O)n1cccc1C#N)c1ccccc1C (configuration not stated)	50µM*	-11%	6%	19%	24%	3%
O=c1c(-c2ccc(Br)cc2)[n+]([O-])c2ccccc2n1OCc1ccccc1	-5%	-11%	0%	10%	12%	2%
COc1ccc(C(=O)CSc2nnc(-c3ccccn3)n2Cc2ccco2)cc1	50µM*	72%	?	?	?	-2%
COc1ccccc1CNC(=O)c1ccc(CNc2c(N3CCCC3)c(=O)c2=O)cc1	-8%	-33%	-10%	4.7µM*	?	-3%
O=C(NC(=S)NC(c1ccccc1)c1ccncc1)c1ccccc1 (configuration not stated)	-34%	-9%	7%	9.3µM*	?	-26%
CN1CCN(S(=O)(=O)Cc2ccc(Cl)cc2)CC1	9%	-14%	7%	?	?	1%
Cc1ccc(NS(=O)(=O)c2ccc(NC(=O)N3CCCCC3)cc2)cc1	7%	-12%	2%	1.5µM*	?	6%
CCn1cc(Cl)c(C(=O)N2N=C(c3ccc4ccccc4c3)CC2c2ccccc2O)n1 (configuration not stated)	0%	-37%	-4%	1.5µM*	2.1µM*	7%
COC(=O)c1c(C)[nH]c(C(=O)COC(=O)c2c(C)noc2C)c1C	-17%	-25%	-7%	14%	11%	-2%
CCOC(=O)c1c(C)oc2c1c(CN1CCN(CCO)CC1)c(O)c1ccccc12	0.28µM*	41%	6%	213%	124%	-16%
COC(=O)c1c(C)[nH]c(C(=O)C(C)OC(=O)c2c(C)noc2C)c1C (configuration not stated)	-8%	-18%	?	4.1µM*	?	3%
Oc1ccc(NCc2ccccc2OCc2ccccc2F)cc1	20µM*	-42%	?	?	10µM*	1%
CCNC(=O)COC(=O)c1cc(C)n(-c2ccccc2)c1C	5%	-7%	-15%	-1%	-5%	1%
Cc1ccc(S(=O)(=O)N2CCN(Cc3noc(CCC(=O)N4CCCCC4)n3)CC2)c(C)c1	-15%	.	-4%	.	.	.
O=C(O)c1cc(-c2ccco2)nc2ccc(Br)cc12	0.71µM*	-31%	2%	?	5%	-3%
C=CCN(c1ccccc1)S(=O)(=O)c1cccc(C(=O)NCC(c2cccs2)N2CCOCC2)c1 (configuration not stated)	-17%	110%	-3%	?	10µM*	2%
COc1ccc2[nH]c3c(=O)n(/N=C/c4ccc(OC)c(CN5CCCC5)c4)c(C)nc3c2c1	?	43%	0%	?	?	0%
COC(=O)C1=C(C)NC(=O)/C1=C\c1cc(C)n(-c2ccccc2C)c1C	-22%	-9%	-7%	9.3µM*	.	-19%
COc1ccc(N(C(=O)c2snc(C(N)=O)c2N)C(C(=O)NCc2ccccc2)c2ccc(O)cc2)cc1 (configuration not stated)	-1%	-33%	-2%	9%	-13%	-2%
CCOC(=O)c1sc(NC(=O)c2nc3ncccn3n2)c(C(=O)OC(C)C)c1C	9%	.	3%	.	.	.
SMILES	Sm TGR block	AmpC inh no detg	AmpC detergent	Pf growth 96h	Pf growth 48h	SARS PLP yeast
COc1ccc(/C=N/NC(=O)c2cccnc2)cc1CN1CCc2ccccc2C1	6%	5%	2%	10µM*	10µM*	0%
COc1cccc(C(C(=O)NC2CCCCC2)N(C(=O)c2ccccn2)c2cccnc2)c1 (configuration not stated)	14%	30%	-1%	1.7µM*	-2%	0%
O=C(CCSc1ccccc1)Nc1nnc(-c2ccccc2)o1	0%	-36%	-14%	-41%	.	0%
CCOc1ccc(NC2=NCC(=O)N2CCc2ccccc2)cc1	2%	23%	10%	0%	?	4%
Cc1ccc(C(C(=O)NC2CCCC2)N(Cc2ccc3c(c2)OCO3)C(=O)c2snc(C(N)=O)c2N)cc1 (configuration not stated)	-1%	39%	4%	8.3µM*	7.4µM*	0%
Clc1ccccc1CN(Cc1ccco1)Cc1nnnn1C1CCCC1	2%	-5%	6%	12%	7.4µM*	.
Cc1ccc2[nH]c(O)c(N=NC(=O)C3CC3c3ccccc3)c2c1Br (configuration not stated)	-13%	-29%	-2%	-15%	?	-12%
CCNc1nc(NC(C)CC)nc(ON=C(C)C)n1 (configuration not stated)	.	-16%	-4%	13µM*	1.5µM*	1%
COC(=O)C1C(c2ccc(OC)c(OC)c2)NC(c2ccc(OC)c(OC)c2)C(C(=O)OC)S1(=O)=O (configuration not stated)	20µM*	61%	7%	?	-20%	8%
Cc1cc(C(=O)N2CC=C(c3ccccc3)CC2)c2ccccc2n1	0%	34%	0%	-1%	?	2%
NC(=S)N=Nc1c(O)[nH]c2cc(F)c(F)cc12	-11%	-25%	-7%	9.3µM*	?	0%
COCCCNC(=O)c1[nH]c2cc(OC)ccc2c1Sc1ccc(C)cc1	4%	.	15%	.	.	.
COc1ccc(/C=C2/Sc3ccc(C(=O)N4CCOCC4)cc3NC2=O)cc1OC	0%	14%	-4%	15µM*	?	-1%
CO[C@@H](COC(N)=O)C1=C(N2CC2)C(=O)C(C)=C(N2CC2)C1=O	.	.	.	0.54µM*	0.6µM*	.
CC(C)NS(=O)(=O)c1ccc(NC(=S)NC(=O)c2cccc([N+](=O)[O-])c2)cc1	?	-38%	-12%	13µM*	19%	7%
CC(Oc1cccc(Br)c1)C(=O)NNC(=O)CCS(=O)(=O)c1ccccc1 (configuration not stated)	.	-6%	.	.	.	1%
